Laboratory results reported in PubChem BioAssay AID720596 (The Scripps Research Institute Molecular Screening Center, 2013).
Screen size: about 370,000 compounds; about 1,600 (0.43%) were called active. The list comes from a sample in which actives are over-represented; it also holds similar structures and randomly drawn compounds. A number with no mark means an inactive call. No stated cut-off is given here; in the data, active means inhibition above about 24%; inactive means the rest.

target: Major prion protein (Homo sapiens) (UniProt P04156); assay: inhibitors of human cell surface prion protein PrPC, primary screen, cell-based, TR-FRET (AID 720596); conditions: TR-FRET read-out, at 13.8 µM, stronger effect = higher value; further: 0% = median of the test wells and 100% = reference compound wells

Row | SMILES | inhibition
1 | O=C(N/N=C/c1c(O)n(C2CC2)c(=S)[nH]c1=O)c1ccccc1Cl | 6.86%
2 | Cc1c(NC(=O)CN2C(=O)C(=O)N(Cc3ccccc3)C2=O)c(=O)n(-c2ccccc2)n1C | -0.02%
3 | CC(=O)N1CCCc2cc(S(=O)(=O)N3CCCC(C(=O)N4CCN(c5cccc(Cl)c5)CC4)C3)ccc21 (centres undefined) | 40.4% (active)
4 | CN1CCn2cnc(C(=O)NCC(=O)OC(C)(C)C)c2C1=O | -0.34%
5 | O=C(/C=C/c1ccc([N+](=O)[O-])o1)NNC(=O)c1ccc(F)cc1 | 64.7% (active)
6 | COc1ccc2ccccc2c1CNc1nnnn1C | -6.2%
7 | Cc1ccc(Sc2ccc(NC(=O)c3ccc(F)cc3)cc2C#N)cc1 | -3.85%
8 | Nc1nc2c(Br)ccc(Br)c2cc1C(=O)NCCc1ccccc1 | 6.33%
9 | CC(C)N(Cc1nc(-c2ccc3c(c2)OCO3)no1)CC1CCC(=O)N1 (centres undefined) | 7.11%
10 | COC(=O)c1sccc1NC(=O)CC1C(=O)NCCN1C(=O)Nc1ccc(F)cc1F (centres undefined) | 4.59%
11 | CC(=O)Nc1ccc(S(=O)(=O)NNC(=O)CCc2ccccc2)cc1 | -0.14%
12 | CCN(CC(=O)NCc1ccc(F)cc1)S(=O)(=O)c1ccc(Cl)s1 | -0.88%
13 | O=C(Nc1nc2ccc(Cl)cc2s1)c1cc(-c2ccc(Cl)cc2)nc2ccccc12 | 6.81%
14 | CC(=O)c1nc(N2C(=O)C3CC=C(C)CC3C2=O)sc1C (centres undefined) | 38.2% (active)
15 | CCCCCCCCn1c2c(c(=N)c3c1CCC3)CCCC2 | 34.1% (active)
16 | O=C(Nc1cccn(Cc2c(Cl)cccc2Cl)c1=O)c1ccc(Cl)cc1 | 2.47%
17 | N#CC1=C(N)Oc2[nH]c(=S)[nH]c(=O)c2C12C(=O)Nc1ccccc12 (centres undefined) | -0.84%
18 | O=C(Nc1ccccn1)C1CCN(S(=O)(=O)c2ccc3c(c2)OCCO3)CC1 | -7.97%
19 | COc1ccc2c(Cl)c(-c3nnco3)sc2c1 | 24.9% (active)
20 | Cc1ccc(C)c(S(=O)(=O)N2CCCOC2CNC(=O)C(=O)NC2CCCCC2)c1 (centres undefined) | -1.91%

Row | SMILES | inhibition
21 | COc1ccc(NC(=O)COC(=O)CNC(=O)C2CCCCC2)cc1 | 31.5% (active)
22 | COc1ccc(CC(=O)NC(C)c2ccc(Cl)c(Cl)c2)cc1S(=O)(=O)N1CCOCC1 (centres undefined) | 4.45%
23 | CC(=O)Nc1cccc(OCC(=O)/C=C2\N(C)c3ccccc3C2(C)C)c1 | 29.7% (active)
24 | O=C(/C(=N\O)n1cncn1)c1ccc(Br)cc1Br | -3.03%
25 | CC/C(=N\O)C(C)(C)/[N+]([O-])=C/c1ccc(Br)cc1 | 10.7%
26 | CO[C@H]([C@H](C)/C=C/N(C)C=O)[C@@H](C)C(=O)CC[C@H](C)[C@H](O)[C@H](C)[C@H]1OC(=O)/C=C/C(C)=C/[C@H](O)[C@H](OC)C[C@@H]2C=CC[C@@H](C[C@H](OC)[C@@]3(CO3)[C@@H](OC)C[C@@H](OC)[C@@H]1C)O2 | 38% (active)
27 | CCOC(=O)[C@]12CCCC=C1N(Cc1ccc(OC)cc1)C(=O)[C@@H]2CC(=O)NCc1cccs1 | 6.08%
28 | CC1=C(C(=O)Nc2cccc(C(=O)NCC(C)c3ccccc3)c2)SCCO1 (centres undefined) | 12.5%
29 | COC(=O)C(c1ccccc1)N1CCCCCC1 (centres undefined) | -4.88%
30 | COc1ccc(C(=O)Nc2nc(-c3ccc(S(=O)(=O)N4CCOCC4)cc3)cs2)cc1 | 27.2% (active)
31 | Cc1ccc(S(=O)(=O)NCC2CCC(C(=O)N3CCOCC3)CC2)cc1 (centres undefined) | 9.49%
32 | Cc1ccc(NS(=O)(=O)c2cccs2)cc1S(=O)(=O)N1CCCCCC1 | 2.21%
33 | CC(C)CCN1CCC(C)(NC(=O)c2ccccc2)C1=O (centres undefined) | -6.7%
34 | CCOC(=O)c1c(C)[nH]c(=S)c(C#N)c1-c1ccccc1 | 36.6% (active)
35 | COc1ccc(C(=O)Cn2nnc(-c3ccc(N4CCOCC4)cc3)n2)cc1OC | 2.45%
36 | C=CCn1c(SCC(=O)c2c(N)n(C)c(=O)n(C)c2=O)nc2sc(CC)cc2c1=O | 2.42%
37 | Cc1cc2oc3ccc(NCCC4CCCN4C)cc3c(=O)c2cc1C (centres undefined) | -13.5%
38 | Cc1cccc(C(=O)C(O)(c2ccccc2)C2CCCCC2=O)c1 (centres undefined) | -5.23%
39 | N#Cc1ccc(-c2nc3c(Cl)cc(C(F)(F)F)cn3c2Cc2ccccc2C(F)(F)F)cc1 | 6.77%
40 | CN(Cc1c(F)cccc1Cl)S(=O)(=O)c1cccs1 | -6.92%

Row | SMILES | inhibition
41 | CC(C)c1ccc(S(=O)(=O)N2CCN(C(=O)CN3C(=O)NC(C)(c4ccccc4)C3=O)CC2)cc1 (centres undefined) | -0.25%
42 | CC(=O)N1c2ccc(S(=O)(=O)N3CCC(C(=O)NC4CCCCC4C)CC3)cc2CC1C (centres undefined) | 6.59%
43 | CC(C)(C)c1ccc(C(=O)Nc2cc(Cl)c(Br)cc2C(=O)O)cc1 | 21%
44 | O=C(Cn1nnc(-c2ccccc2)n1)NC(=O)NC1CCCC1 | 1.46%
45 | Cc1ccc(Cl)cc1NC(=O)C1CCN(S(C)(=O)=O)CC1 | 4.88%
46 | CC(=O)c1sc2nc(SCC(=O)N3CCCCC3)[nH]c(=O)c2c1C | 34.2% (active)
47 | O=C(Nc1c(Cl)c(C2CC2)nn1-c1ccccc1)C(Cl)(Cl)Cl | 1.29%
48 | CC(=O)c1c(C)[nH]c(=S)c(C#N)c1-c1ccc(F)cc1 | 2.25%
49 | N#Cc1ccccc1Sc1ccccc1C(=O)OCC(=O)NC1CCCCC1 | -7.2%
50 | COc1ccc(C)cc1NC(=O)CSc1nnc2ccc(-c3ccccn3)nn12 | -1.48%
51 | CCc1nnc(NC(=O)CSc2nnc(COc3ccc(C#N)cc3)n2-c2ccccc2)s1 | 0.08%
52 | CC(=O)N1C[C@@H](CO)[C@@H](N(C)C(=O)c2ccco2)C[C@H]1c1ccccc1 | -3.63%
53 | Cc1cccc(NC(=O)c2cc3c(C)nn(-c4ccccc4)c3s2)c1 | -2.71%
54 | Cc1ccc(NC(=O)N2c3ccccc3SC2c2ccco2)c(C)c1 (centres undefined) | 2.15%
55 | CCOc1ccc(NC(=O)C2CC(=O)N=C(N)S2)cc1 (centres undefined) | 3.27%
56 | COc1ccc(CCNC(=O)COc2ccc3c(c2)OCO3)cc1 | -3.21%
57 | CCc1c(C)nc2cc(-c3cccs3)[nH]n2c1=O | 37.9% (active)
58 | CCC(=O)N1c2ccccc2NC2=C(C(=O)CCC2)C1c1ccco1 (centres undefined) | -1.24%
59 | Cc1cc2cc(CNC(=O)c3cccs3)ccc2[nH]1 | 7.85%
